Test results reported in PubChem BioAssay AID624417 (National Center for Advancing Translational Sciences (NCATS), 2012).
In all, about 410,000 compounds went through this assay and about 6,400 (1.6%) were called active. Not shown: some 20% with an inconclusive outcome. Calls come from the whole dose curve; as a rule, active = well fitted inhibition curve with a large enough effect; inconclusive = small, poorly fitted or top-dose-only effect; inactive = no such curve, though single readings can be large or run the other way. The sample as a whole holds a higher share of actives than the screen did.

Biological target: Glucagon-like peptide 1 receptor (Homo sapiens) (UniProt P43220)
Sequence (P43220 whole entry, looked up): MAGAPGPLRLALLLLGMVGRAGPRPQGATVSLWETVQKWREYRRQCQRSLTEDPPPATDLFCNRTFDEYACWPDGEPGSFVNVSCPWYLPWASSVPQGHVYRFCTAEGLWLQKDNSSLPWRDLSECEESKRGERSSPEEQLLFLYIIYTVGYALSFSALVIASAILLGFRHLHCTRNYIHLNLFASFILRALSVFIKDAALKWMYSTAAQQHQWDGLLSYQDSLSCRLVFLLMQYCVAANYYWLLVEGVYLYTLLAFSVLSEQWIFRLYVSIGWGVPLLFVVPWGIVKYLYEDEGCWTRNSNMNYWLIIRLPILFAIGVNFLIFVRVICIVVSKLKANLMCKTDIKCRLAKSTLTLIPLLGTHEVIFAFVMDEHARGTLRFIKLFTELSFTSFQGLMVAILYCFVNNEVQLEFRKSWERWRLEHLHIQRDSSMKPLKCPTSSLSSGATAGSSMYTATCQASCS
Test: qHTS of GLP-1 Receptor Inverse Agonists (Inhibition Mode); note: nearly all actives have a fitted effect of over 55% in size
Conditions: HEK293 GLP-1R CRE-luciferase, luminescence, 24 h, GLP-1R form is constitutively active; series mostly up to 38.3 µM; activity change, negative = inhibition: at the top concentration
Outline: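 qHTS in 1536-well format: reporter HEK293 cells expressing constitutive GLP-1R activity in DMEM + 10% Nu serum, 24 hr with compounds at 37 deg C, luminescence read after 12 min with detection reagent.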
% is set by controls: 0 for no effect and ±100 for the full control effect; potency is the fitted concentration of half-maximal effect.

Activity change, negative = inhibition, inactive:
Cc1nc2ccccn2c(=O)c1NC(=O)c1ccc(Br)o1 14.8%
OCC1OC(n2cnc3c(N4CCCC4)ncnc32)C(O)C1O (configuration not stated) 3.56%
C[C@H]1CN([C@@H](C)CO)C(=O)c2cc(Br)cnc2O[C@H]1CN(C)S(=O)(=O)c1cccs1 5.81%
Nc1ncnc2c1ncn2[C@@H]1O[C@H](C(=O)NS(=O)(=O)c2c(Cl)nc3sccn23)[C@@H](O)[C@H]1O 27.7%
COc1cc(C=O)c(Br)cc1OCC(=O)NCc1ccccc1 -19.7%
CCN(CC)C(=O)C(C)N1c2cccc3cccc(c23)S1(=O)=O (configuration not stated) -23.4%
COc1ccc(NC(=O)CCNC(=O)Cn2cnc3sc4c(c3c2=O)CCCC4)cc1OC -28%
COc1cccc(NC(=O)CN(C)C(=O)/C=C/c2cc(OC)ccc2OC)c1 8.88%
CSc1ccc(CN2CCC2(C)C(=O)Nc2ccc(C)c(O)c2)cc1 (configuration not stated) -23.4%
O=C(c1cccs1)N1C[C@H](n2cc(C3CC3)nn2)[C@@H](O)C[C@@H]1c1ccccc1 -2.08%
COc1ccc(Nc2nnc(C)c3ccccc23)cc1 17.4%
O=C(NNC(=O)C1CCN(c2ncccn2)CC1)c1ccccc1 13.1%
CC(C)c1cc(C(=O)O)n[nH]1 0%
Cn1c(NCc2cccnc2)nc2cc(-c3ccc(F)cc3)sc2c1=O 35.5%
Cc1cc(-n2nc(C)cc2C)n2nc(C)c(-c3ccccc3)c2n1 -10.6%
COC(=O)c1ccc(NCC(=O)c2ccccc2)cc1 4.32%
Cn1c(Nc2ccc(F)cc2)nc2cc(-c3ccsc3)sc2c1=O 13.3%
CCOc1ccc(NC(=O)c2nc(SCC)ncc2Cl)cc1 -10.7%
Cn1cnc(S(=O)(=O)N2C[C@@H](O)COC[C@@H]3O[C@H](CC(=O)NC4CCC4)CC[C@H]32)c1 5.42%
OC[C@@H]1CN(Cc2cccs2)C[C@H](n2cnc3c(Nc4ccccc4)ncnc32)O1 -1.88%
O=C(Nc1nnc([C@H]2C[C@H](O)[C@@H](CO)O2)s1)c1cccc(Cl)c1 -12.3%
CC(=O)C[C@@H]1OC[C@H](C)N1S(=O)(=O)c1ccc(C)cc1 0.373%

Potency, active:
CC1CC(C)(C)n2c(O)c(N=NC(N)=S)c3cccc1c32 (configuration not stated) 5.01 µM
O=C(CCCN1C(=O)/C(=C/c2cccs2)SC1=S)Nc1ccc(O)cc1 5.01 µM
CCOC(=O)CSc1nc(N2CCOCC2)c2c(c1C#N)CC(C(C)C)OC2 (configuration not stated) 2.24 µM
CCN(CC)CCCNC(=O)c1c(O)c2cc(F)cc3c2n(c1=O)C(C)CC3 (configuration not stated) 7.94 µM
CCOc1cccc(-n2nnnc2-c2ccc(OC)cc2)c1 2.51 µM
